Test [1] can be described thus: NCI Yeast Anticancer Drug Screen. Data for the rad50 strain (AID 155).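 Also: 0% = growth of vehicle-only cultures of the same strain.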 To be noted: S. cerevisiae rad50 strain growth inhibition; at 50.0 µM; active compounds read high. An outline of the steps:
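Growth of the mutant yeast was measured after compound exposure and referenced to vehicle-treated cultures.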

Test [2] in a line: NCI Yeast Anticancer Drug Screen. Data for the mec2-1 strain (AID 157). To be noted: S. cerevisiae mec2-1 strain, at 50.0 µM, active compounds read high. An outline of the steps: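 Using mec2-1 yeast: add compound, measure growth, express inhibition versus vehicle-treated cultures.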
Test [3] can be described thus: NCI Yeast Anticancer Drug Screen. Data for the sgs1 mgt1 strain (AID 161).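 Also: 0% = growth of cultures given vehicle only.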 To be noted: S. cerevisiae sgs1 mgt1 strain, at 50.0 µM, active compounds read high. An outline of the steps: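 Percent growth inhibition was derived by comparing compound-exposed mutant yeast with vehicle-exposed cultures. The strain carries alterations in DNA damage repair.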
Test [4] can be described thus: NCI Yeast Anticancer Drug Screen. Data for the cln2 rad14 strain (AID 165).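 Also: 0% = growth equal to vehicle treated cultures.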 The note with it: S. cerevisiae cln2 rad14 strain, at 50.0 µM, active compounds read high. An outline of the steps:
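Yeast strain cln2 rad14, bearing defects in cell cycle control and DNA repair, serves as the test system; values reflect growth inhibition compared with vehicle.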

Test [5] is described as follows: NCI Yeast Anticancer Drug Screen. Data for the bub3 strain (AID 167). To be noted: S. cerevisiae bub3 mutant strain, at 50.0 µM, active compounds read high. An outline of the steps: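 Whole-cell yeast assay. The mutant strain was incubated with compounds, and growth inhibition was determined by comparison with vehicle-treated cells.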
Test [6] is described as follows: NCI Yeast Anticancer Drug Screen. Data for the mlh1 rad18 strain (AID 175). The note with it: S. cerevisiae mlh1 rad18 strain growth inhibition; at 50.0 µM; active compounds read high. In short, it runs like this:
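Steps: expose repair-defective yeast to compound; measure growth; express inhibition against vehicle-treated controls.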

Molecules are shown by their SMILES. This is part of a sample that, as a whole, favours compounds with a hit. Of some 79,000 tested, about 15% had one in any assay. Values without a mark were called inactive. Calls of active or inactive are those of the source. Rule as the data show it: active = growth inhibition above about 70%; inactive = the rest.

Regarding `NC(=O)CC1OC(=O)Cc2cc3c(c(O)c21)C(=O)c1c(O)cccc1C3=O` (centres undefined), the growth inhibition is 1.05% in test [1]; 3.55% in test [2]; 22.4% in test [3]; 27.7% in test [4]; 16.5% in test [5]; -28.6% in test [6].

As for `N#Cc1nc(-c2cccc(-c3nc(C#N)c(N)o3)n2)oc1N`, the growth inhibition is 2.7% in test [1]; 13.7% in test [2]; -18.1% in test [3]; 7.9% in test [4]; -11.8% in test [5]; -58.6% in test [6].

With `C=CC(COC(=O)C(C)(C)OC(C)=O)c1ccc(OC(=O)C(C)C)c(OC)c1` (centres undefined), the growth inhibition was -12.3% in test [1]; -2.75% in test [2]; 20.4% in test [3]; -12.3% in test [4]; -9% in test [5]; -76.1% in test [6].

For `CC(C)O/N=C/c1cc(NC(=S)OC(C)C)ccc1Cl`, the growth inhibition in test [1] was 2.35%; in test [2], -8.75%; in test [3], 11.1%; in test [4], -4.8%; in test [5], -10.9%; in test [6], -57.5%.

Consider `NC(=S)NS(=O)(=O)c1ccc(N)cc1`, for which the growth inhibition in test [1] is -24.6%; in test [2], -38.2%; in test [3], -6%; in test [4] it was 4.35%; in test [5], -16.4%; in test [6], 8.3%.

Consider `N#Cc1nc(C(F)(F)F)oc1N`, for which the growth inhibition in test [1] is -2.6%; in test [2] it was -1%; in test [3] it was -0.95%; in test [4], -7.85%; in test [5] it was -3.3%; in test [6], -42.4%.

Consider `C=CC1=C(C)C2=NC1=CC1=NC(=C(CC)/C1=C\O)C=C1N=C3C(=C1C)C(=O)[C@H](C(=O)OC)C3=C1NC(=C2)[C@@H](C)[C@@H]1CCC(=O)O`, for which the growth inhibition in test [1] was -19.7%; in test [2] it was 0.7%; in test [3], 4.1%; in test [4], 9.15%; in test [5], -4.35%; in test [6], -15.9%.

Take `Cc1cc(S(=O)(=O)O)c(NC(=O)c2oc3cc(O)ccc3c(=O)c2C)cc1Cl`: the growth inhibition in test [1] was -9.4%; in test [2], -22.9%; in test [3] it was 3.9%; in test [4], 9.5%; in test [5], -8.35%; in test [6] it was 3.95%.

For `C[N+](C)(CCNC(=O)c1cccc2cc3ccccc3nc12)Cc1ccc([N+](=O)[O-])s1`, the growth inhibition was -13.4% in test [1]; -37.2% in test [2]; -12.7% in test [3]; 4.1% in test [4]; -40% in test [5]; -36.7% in test [6].

As to `COc1ccc2cc1Oc1ccc(cc1)C[C@@H]1c3cc(c(OC)cc3CCN1C)Oc1c(OC)c(OC)cc3c1[C@H](C2)N(C)CC3`, the growth inhibition was 22.1% in test [1]; -19.9% in test [2]; 6.25% in test [3]; 5.1% in test [4]; 9.4% in test [5]; -49.9% in test [6].

In the case of `COC(=O)C(=O)C(C(=O)C(=O)Nc1ccccc1C(C)=O)c1nc2ccc(C(=O)c3ccccc3)cc2[nH]c1=O` (centres undefined), the growth inhibition was 25.9% in test [1]; -6.6% in test [2]; 33.6% in test [3]; 28.6% in test [4]; 5.25% in test [5]; 24.5% in test [6].

`N#CCCOc1ccccc1`: the growth inhibition in test [1] was -1.3%; in test [2], -26%; in test [3], -9.9%; in test [4], 15.9%; in test [5], -30.6%; in test [6], -8.5%.

As for `CC(C)C1OC(N)=C(C#N)C1(C#N)C#N` (centres undefined), the growth inhibition in test [1] was 8.9%; in test [2], 27%; in test [3] it was -7.35%; in test [4], -11.8%; in test [5], -19%; in test [6] it was -38.6%.

With `CN1C2CCC1CC(OC(=O)C(O)c1ccccc1)C2` (centres undefined), the growth inhibition in test [1] was 9.3%; in test [2] it was -3.75%; in test [3], -27.9%; in test [5], -35.8%.

For the compound `COc1cc(N(CCC#N)CCC#N)ccc1/C(N=Nc1ccc(Cl)cc1)=N/NC(=O)c1cc(Br)ccc1O`, the growth inhibition in test [1] was 7.6%; in test [2], -7.45%; in test [3] it was -6.45%; in test [4], 7.2%; in test [5], 17.8%; in test [6], 52%.

As for `O=C(/C=C(\[O-])c1ccccc1)CCCCCCC(=O)/C=C(\[O-])c1ccccc1.O=C(/C=C(\[O-])c1ccccc1)CCCCCCC(=O)/C=C(\[O-])c1ccccc1.O=C(/C=C(\[O-])c1ccccc1)CCCCCCC(=O)/C=C(\[O-])c1ccccc1.[La+3].[La+3]`, the growth inhibition in test [1] is -2.3%; in test [2], -8.75%; in test [3] it was 5.5%; in test [5], 12.3%; in test [6], -10.1%.

On to `COc1c(O)ccc(C2=Cc3ccc(O)cc3OC2)c1OC`, for which the growth inhibition in test [1] is 80.2% (active); in test [2], 91.5% (active); in test [3], 88.2% (active); in test [4], 88.3% (active); in test [5] it was 88.7% (active); in test [6], -25.6%.

For `O=C(O)CCNC(=O)c1ccccc1`, the growth inhibition was -6.2% in test [1]; -7.4% in test [2]; -20% in test [3]; 7.95% in test [5]; -12.8% in test [6].

Regarding `Cc1nnc(SCC2=C(C(=O)O)N3C(=O)C(NC(=O)Cn4cnnn4)C3SC2)s1` (centres undefined), the growth inhibition was 41.8% in test [1]; 3.45% in test [2]; 15.6% in test [3]; -1.9% in test [5]; 13.3% in test [6].

In the case of `CC(=O)C(C(C)=O)c1ccccc1`, the growth inhibition in test [1] was -5.15%; in test [2], 2.7%; in test [3], 3.05%; in test [5] it was 4.05%; in test [6], -5.75%.

For the origin of these results see PubChem BioAssay (NCI).
